Reference: ChEMBL document CHEMBL3988442, “University of Dundee, Small-Polar-MMV Screening Library” (2021)
The whole screen tested about 38,000 compounds, of which about 1,200 (3.2%) showed an effect of 50% or more. The median lay at about -58%. What follows is part of a selection rich in strong results, with near analogues and random picks from the rest.

What follows are molecules tested on Plasmodium falciparum (assay: Calibr Malaria Delayed Death Assay SOP). Conditions: concentration 4.99e-06 (unit not given; other assays of the set use mol/L).
Assay type: functional, organism-based
Set-up: scale not given: in the data most compounds retested in dose-response had high values

Compound | Percent Effect
CCC(Nc1nc(CCN)nc2ccccc12)c1cc(C)ccn1 (stereo not drawn) | -26.25%
c1ccc(-c2cc(CN3CCCCCC3c3ccco3)on2)nc1 (stereo not drawn) | -88.84%
Cc1nc2c(c(NC(C)c3nnn[nH]3)n1)Cc1ccccc1OC2 (stereo not drawn) | -22.04%
O=c1ccc2c(n1CC1CC1)CCN(c1ncccn1)CC2 | 5.282%
CC(C)NCc1cccnc1N1CCN(c2ccccn2)CC1 | 3.171%
COCCN1CC[C@@H](OC)[C@@H]1Cc1ccccc1.O=C(O)C(F)(F)F | 1.708%
Cc1noc([C@@H]2CC[C@@H]3[C@@H](CCN3S(=O)(=O)c3ccccc3)O2)n1 | -19.99%
CC(C)(C)C(=O)N1C[C@H](c2ccsc2)[C@H]2CN(Cc3cccs3)CC[C@H]21.Cl | 27.72%
Cc1cnc(N2CCC3(CCCN(c4ncc(F)cn4)C3)C2)nc1 (stereo not drawn) | -149.1%
CCc1c(C)sc2ncnc(N3CC[C@@H](N4CCOCC4)[C@H](O)C3)c12 | -5.608%
COc1c(C)cnc(CN(C)C2CCCCC2)c1C | 76.34%
Cc1ccc(S(=O)(=O)NCC(O)c2ccoc2)s1 (stereo not drawn) | -144.6%
CCCn1cc(S(=O)(=O)N[C@H]2CN(CC(N)=O)C[C@@H]2C2CC2)cn1 | -97.89%
COCc1nc(N2CC[C@H](N(C)C)C2)c2cnn(C)c2n1 | -79.09%
N[C@H]1CN(C(=O)c2ccc3[nH]c(CO)nc3c2)C[C@@H]1c1ccccc1 | -84.77%
CC1CN(CC2CCCCC2)CCN1c1ccc2nncn2n1 (stereo not drawn) | 13.91%
O=C(O)[C@@H]1CN(C(=O)c2ccc(F)c(F)c2)C[C@H]1c1cccc(F)c1 | -108.3%
CCc1cc(C(C)Nc2nc(-c3cccnc3)nc3c2CNC3)on1 (stereo not drawn) | -34.82%
c1cc(CNCCc2cn3ccccc3n2)c2c(c1)OCCCO2 | -61.04%
Cn1cc(N2CC3(CCN(Cc4cccnc4)CC3)OCC2=O)cn1.O=C(O)C(F)(F)F.O=C(O)C(F)(F)F | -71.74%
COC(=O)c1cnn(-c2cc(Oc3cccc(C)c3)ncn2)c1N | -10.04%
CS(=O)(=O)NC[C@]12COC[C@H]1CN(CC1CCC1)C2.O=C(O)C(F)(F)F | -46.78%
Cc1ccc2c(c1)C1(CCNCC1)CC2NCCO.Cl.Cl (stereo not drawn) | -29.16%
CCc1ccc(C(C)NCc2nccn2Cc2ccccc2)o1 (stereo not drawn) | -17.05%

Compound | Percent Effect
CN(Cc1ccc(N(C)C)cc1)C(=O)NCc1nnc2n1CCC2 | -107.1%
CCCc1nnc(N2CCC3(CC2)CN(C)C(=O)O3)o1 | -93.43%
Cc1nn(Cc2ccc(C(=O)NCCCN3CCCC3=O)o2)c(C)c1Br | -82.86%
COc1ccccc1OC1CCN(Cc2ccc(N(C)C)nc2)CC1 | -79.91%
Cn1nc(CN2CCCCC(N)C2)c2c(Cl)cccc21 (stereo not drawn) | 65.71%
Cc1cc2ccccc2n1CCC(=O)N1CCCC(O)(CN(C)C)CC1 (stereo not drawn) | 54.68%
FC(F)(F)c1cccc(OC2CCN(Cc3c[nH]cn3)CC2)c1 | 48.24%
Cc1nn(C)c2c(N3CCC(C)CC3)nc(C3CC3)nc12 | -7.534%
Cn1cnc2c1C(COCC1CC1)CN(c1ncccn1)C2.O=C(O)C(F)(F)F.O=C(O)C(F)(F)F (stereo not drawn) | -186%
CCC(CO)NC(=O)NCc1cc(C#N)ccc1F (stereo not drawn) | -31.58%
CN(C(=O)Cn1nc(-c2ccc(Cl)cc2)ccc1=O)C1CCS(=O)(=O)C1 (stereo not drawn) | 1.296%
Cc1cc(C)nc(N2CCCC(C(=O)Nc3n[nH]c(C(C)C)n3)C2)n1 (stereo not drawn) | -27.75%
Cc1ccc2c(n1)N(CCn1cccn1)CCN(CC1CC1)C2.O=C(O)C(F)(F)F.O=C(O)C(F)(F)F | 77.61%
Cc1ccc(NC2CCN(C(=O)COc3ccccc3)CC2)nn1 | -125.7%
O=S(=O)(Cc1ccccc1)NCc1ccco1 | -115.6%
CN1CCO[C@@H]2CN(S(=O)(=O)c3ccccc3F)CC[C@@H]2C1.O=C(O)C(F)(F)F | 48.77%
CC[C@H](C)[C@H](NC(=O)c1cccc(-n2cnnn2)c1)C(=O)OC | -118.3%
CCN(CC1CN(Cc2ncc(C)o2)CCO1)c1cccnn1 (stereo not drawn) | -35.01%
COc1ccccc1C1(CNc2ccc(C(=O)N(C)C)cn2)CC1 | -78.51%
COC(=O)N1CCC(NC(=O)N2CCCC2c2ccsc2)CC1 (stereo not drawn) | -44.77%
Cc1cc(C[C@@H]2CCC[C@H]2NCc2ccccc2C)on1.O=C(O)CC(O)(CC(=O)O)C(=O)O | 63.44%
CN1CCO[C@@H]2CN(S(=O)(=O)c3ccccc3)C[C@@H]2C1.O=C(O)C(F)(F)F | -22.42%
c1cc(CNCC2CNc3ccnn3C2)cc(Cn2cccn2)c1 (stereo not drawn) | -27.88%
CC(C)c1noc(C2CCN(C(=O)c3cccs3)CC2)n1 | -59%

Compound | Percent Effect
COc1ccc(C(C(=O)O)N(C)CCN2CCCC2)c(C)c1 (stereo not drawn) | -56.58%
O=C(O)C(F)(F)F.O=C(O)C(F)(F)F.c1ccc(CN2C[C@H]3CCC[C@@]3(COCC3CC3)C2)nc1 | -73.03%
O=C(N[C@@H]1CCCNC1)C1(Oc2ccc(Cl)cc2)CCNCC1 | -19.49%
Cn1nc2c(cc1=O)CN(Cc1nc(N)c3ccccc3n1)CC2 | -169.7%
O=C(C1CCCCC1)N1CCC2(CCCN2CC2CC2)CC1.O=C(O)C(F)(F)F | -22.84%
COCCN1CCCCC12CC(=O)N(c1ccccc1OC)C2.O=C(O)C(F)(F)F (stereo not drawn) | -87.11%
CC1CCN(CCCNS(=O)(=O)Cc2ccccc2F)CC1 | 25.53%
Cn1cc(NC(=O)CNC(=O)N2CCN(c3cccc(Cl)c3)CC2)cn1 | -19.66%
CN1CCN(Cc2cccc(C#N)c2)Cc2cccnc21.O=C(O)C(F)(F)F.O=C(O)C(F)(F)F | -79.43%
Cc1nc2c(c(NCC(O)c3ccccc3Cl)n1)CCNCC2 (stereo not drawn) | 26.14%
CC(C)C(C)NC(=O)Nc1cccc2c1CCN(S(C)(=O)=O)C2 (stereo not drawn) | -62.13%
Cc1[nH]c2ccccc2c1-c1ccnc(N[C@@H](CO)C(C)C)n1 | -14.55%
COc1coc(C(=O)Nc2nc(-c3ccccn3)cs2)cc1=O | 19.28%
O=C(COCC(=O)N(c1ccccc1)c1ccccc1)N1CCCCC1 | -158.5%
O=C(C1CCCC1)N1CCC(c2n[nH]c3nccnc23)CC1 | -90.69%
Cc1cc(C)n(CC(=O)N(CC2CN(C)CCO2)c2nccs2)n1 (stereo not drawn) | -86.12%
Cc1ccc(CN2C[C@H](OCC3CCN(C)CC3)[C@H]3COC[C@H]32)o1 | 12.64%
COCCN1CCC2(CC1)CC(NCc1ccc(C)s1)c1ccccc12.O=C(O)C(F)(F)F.O=C(O)C(F)(F)F (stereo not drawn) | 76.07%
O=C(O)C(F)(F)F.O=C(O)C(F)(F)F.O=C(O)C(F)(F)F.O=C(c1ccncc1)N1CCN(Cc2cccnc2)c2ncccc2C1 | -102.4%
COCC(=O)N1CCC2(CCN(Cc3ccc(C)cc3)CC2)CC1.O=C(O)C(F)(F)F | -23.78%
CCOCc1ccc(CNC2=NCCCN2)cc1.I | 55.49%
CCCn1nnc(NCc2cc(Br)cc(Br)c2OC)n1 | -108.1%
CNC(=O)c1cn2cc(-c3cccc(Cl)c3)n(CC=C(C)C)c(=O)c2n1 | 56.44%
CC(CNC(=O)C1(c2ccc(F)cc2)CC1)CN1CCCC1=O (stereo not drawn) | 8.838%

Compound | Percent Effect
CC(C)Cc1cc(C(=O)NCC2CCCN(Cc3ccco3)C2)on1 (stereo not drawn) | -23.35%
Cc1cccc(N2CCN(C(=O)CNCCn3cc(C)cn3)CC2)c1 | -74.29%
CNc1nc2c(s1)C(c1cccc(F)c1F)CC(=O)N2 (stereo not drawn) | -75.94%
Cc1nn(C)c(C)c1-c1ccnc(N(C)Cc2nc(C(C)C)no2)n1 | 65.96%
Fc1ccc(OCCCNC2=NCCCN2)cc1.I | 2.763%
Cn1cc(CCNC(=O)c2cc3ccccc3nc2N2CCCC2)cn1 | -91.24%
CS(=O)(=O)N1C[C@@H]2COC[C@]2(COCC(=O)N2CCCC2)C1 | -14.15%
CS(=O)(=O)CCCNC(=O)NC1CC(c2cccc(Cl)c2)C1 (stereo not drawn) | -17.33%
O=C(O)C(F)(F)F.O=C(c1cnccn1)N1CCCC2(CCN(Cc3ccsc3)C2)C1 (stereo not drawn) | -36.03%
CC(NC(=O)NCC1(c2ccc(F)cc2)CCCC1)c1nncn1C (stereo not drawn) | -7.891%
Cc1cccc2c(CCNC(=O)[C@H](N)c3ccccc3)c[nH]c12 | 61.63%
NC(=O)C1CN(c2ccc3cc(Br)ccc3n2)CCO1 (stereo not drawn) | -657.4%
COCCN1CC[C@@H]2CN(Cc3cccnc3OC)C[C@@H]2C1.O=C(O)C(F)(F)F.O=C(O)C(F)(F)F | -74.35%
O=C(O)C(F)(F)F.c1cnc(NC2COC3(CCN(Cc4ccoc4)CC3)C2)nc1 (stereo not drawn) | -27.43%
CCOc1ccc(CNC(=O)N2CCCC(CO)C2)cc1F (stereo not drawn) | -13.27%
CCS(=O)(=O)N1Cc2ncn(CC3CC3)c2C(COCC2CC2)C1.O=C(O)C(F)(F)F (stereo not drawn) | -83.39%
CC(C)(C)CNCC1(O)CCCN(Cc2ccccc2F)C1=O (stereo not drawn) | 83.8%
O=C(NC1CCN(CC2CCCC2)C1)N1CCC(OCC2CC2)CC1 (stereo not drawn) | 63.12%
CN(Cc1cn(C2CCNCC2)nn1)CC1CCCO1 (stereo not drawn) | -84.49%
Cc1ccc(-c2ccc(=O)n(CC(=O)Nc3nccs3)n2)cc1 | -17.67%
COC(=O)NCC(=O)N1CCCC1c1nc(-c2ccccc2F)c[nH]1 (stereo not drawn) | -22.14%
